# In PMC7862700, “An all-to-all approach to the identification of sequence-specific readers for epigenetic DNA modifications on cytosine”:
# How the values were obtained:
# Experiment in all cases: DAPPL (digital affinity profiling via proximity ligation, sequencing); 10 mM Tris-HCl pH 7.5, 50 mM NaCl, 1 mM DTT, 4% glycerol, room temperature, 30 min; GST-TFs on glutathione beads, 16-mer random dsDNA library, 0.1% formaldehyde crosslink after washing; high values mean tight binding
# [1] = molecular target: T1, FLI1 (Homo sapiens, UniProt Q01543 1-452); conditions: protein: recombinant; tags: N-terminal GST; dsDNA, one strand shown
# T1 sequence: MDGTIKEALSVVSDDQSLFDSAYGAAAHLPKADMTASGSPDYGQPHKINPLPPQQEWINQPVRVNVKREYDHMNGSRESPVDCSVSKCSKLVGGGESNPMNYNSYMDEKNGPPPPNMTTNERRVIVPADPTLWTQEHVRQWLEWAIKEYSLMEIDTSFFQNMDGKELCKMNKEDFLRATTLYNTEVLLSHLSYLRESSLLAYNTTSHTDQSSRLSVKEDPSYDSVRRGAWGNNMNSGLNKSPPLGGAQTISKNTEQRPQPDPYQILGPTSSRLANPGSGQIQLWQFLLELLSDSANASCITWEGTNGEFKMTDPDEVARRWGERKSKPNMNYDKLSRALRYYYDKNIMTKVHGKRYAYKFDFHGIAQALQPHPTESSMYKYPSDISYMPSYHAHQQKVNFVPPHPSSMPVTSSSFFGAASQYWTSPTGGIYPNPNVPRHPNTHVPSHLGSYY
# Method in brief: (§1)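 Binding signal is given per hexamer as its read frequency for a factor divided by its frequency in the tag-only sample. GST-fused human transcription factors were expressed in yeast, captured on glutathione beads, barcoded with DNA and pooled with that sample, then incubated with 200 nmole of a 16-mer random double-stranded DNA library in Tris/NaCl/DTT/glycerol buffer for 30 min at room temperature. The pools were then washed, crosslinked, proximity-ligated, amplified by PCR and sequenced on an Illumina NextSeq500.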
# [2] = molecular target: T2, ELK1 (Homo sapiens, UniProt P19419 1-428); conditions: protein: recombinant; tags: N-terminal GST; dsDNA, one strand shown
# T2 sequence: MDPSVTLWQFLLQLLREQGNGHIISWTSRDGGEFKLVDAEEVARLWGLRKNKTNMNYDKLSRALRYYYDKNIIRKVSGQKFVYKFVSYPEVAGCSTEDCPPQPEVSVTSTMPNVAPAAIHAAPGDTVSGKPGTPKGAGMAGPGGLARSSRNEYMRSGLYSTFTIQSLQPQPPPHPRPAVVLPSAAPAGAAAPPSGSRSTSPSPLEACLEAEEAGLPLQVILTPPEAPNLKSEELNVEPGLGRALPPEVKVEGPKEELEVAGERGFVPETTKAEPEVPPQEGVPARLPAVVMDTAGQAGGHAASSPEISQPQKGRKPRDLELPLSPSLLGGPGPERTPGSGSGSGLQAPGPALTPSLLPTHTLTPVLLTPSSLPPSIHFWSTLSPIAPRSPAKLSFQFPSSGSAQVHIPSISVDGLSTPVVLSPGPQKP
# Method in brief: as §1
# [3] = molecular target: T3, GABPA (Homo sapiens, UniProt Q06546 1-454); conditions: protein: recombinant; tags: N-terminal GST; dsDNA, one strand shown
# T3 sequence: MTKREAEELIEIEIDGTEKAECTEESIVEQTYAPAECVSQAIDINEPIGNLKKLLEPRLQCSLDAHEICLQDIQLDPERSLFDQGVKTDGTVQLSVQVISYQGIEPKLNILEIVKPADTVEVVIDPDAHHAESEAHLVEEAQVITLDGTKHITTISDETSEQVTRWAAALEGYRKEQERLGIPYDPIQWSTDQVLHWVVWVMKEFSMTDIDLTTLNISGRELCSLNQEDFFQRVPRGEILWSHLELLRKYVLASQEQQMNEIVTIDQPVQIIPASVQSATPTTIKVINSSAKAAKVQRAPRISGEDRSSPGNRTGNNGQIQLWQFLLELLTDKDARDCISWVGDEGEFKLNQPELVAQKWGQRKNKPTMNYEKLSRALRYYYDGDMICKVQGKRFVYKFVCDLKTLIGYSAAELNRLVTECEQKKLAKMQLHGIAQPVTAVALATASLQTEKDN
# Method in brief: as §1
# [4] = molecular target: ELF1 (Homo sapiens, UniProt P32519 1-619); conditions: protein: recombinant; tags: N-terminal GST; dsDNA, one strand shown
# Sequence of ELF1 (P32519 whole entry): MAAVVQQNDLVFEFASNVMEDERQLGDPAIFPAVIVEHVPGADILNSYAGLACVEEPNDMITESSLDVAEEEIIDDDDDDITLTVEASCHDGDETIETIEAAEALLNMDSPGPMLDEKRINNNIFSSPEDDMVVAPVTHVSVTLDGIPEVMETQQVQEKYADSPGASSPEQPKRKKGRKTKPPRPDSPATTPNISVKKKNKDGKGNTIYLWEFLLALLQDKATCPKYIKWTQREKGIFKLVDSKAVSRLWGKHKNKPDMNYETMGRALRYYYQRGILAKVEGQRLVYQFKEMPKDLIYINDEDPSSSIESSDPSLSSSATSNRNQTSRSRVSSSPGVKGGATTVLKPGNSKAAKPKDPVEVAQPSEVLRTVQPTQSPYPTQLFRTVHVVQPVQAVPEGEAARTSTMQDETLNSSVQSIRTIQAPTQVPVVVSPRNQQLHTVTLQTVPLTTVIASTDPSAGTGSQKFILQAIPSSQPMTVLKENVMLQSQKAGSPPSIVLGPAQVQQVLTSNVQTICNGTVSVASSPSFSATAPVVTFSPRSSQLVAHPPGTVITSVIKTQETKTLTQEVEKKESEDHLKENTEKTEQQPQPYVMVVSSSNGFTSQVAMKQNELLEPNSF
# Method in brief: as §1
# [5] = molecular target: SPIB (Homo sapiens, UniProt Q01892 1-262); conditions: protein: recombinant; tags: N-terminal GST; dsDNA, one strand shown
# Sequence of SPIB (Q01892 whole entry): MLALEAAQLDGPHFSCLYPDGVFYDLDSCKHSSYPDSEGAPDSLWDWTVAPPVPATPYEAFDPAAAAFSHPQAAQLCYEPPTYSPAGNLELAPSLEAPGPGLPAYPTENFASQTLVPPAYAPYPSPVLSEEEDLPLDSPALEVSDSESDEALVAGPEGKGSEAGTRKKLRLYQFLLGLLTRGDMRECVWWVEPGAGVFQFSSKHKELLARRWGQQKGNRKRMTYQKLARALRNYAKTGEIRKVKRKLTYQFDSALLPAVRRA
# Method in brief: as §1
# [6] = molecular target: T4, FEV (Homo sapiens, UniProt Q99581 1-238); conditions: protein: recombinant; tags: N-terminal GST; dsDNA, one strand shown
# T4 sequence: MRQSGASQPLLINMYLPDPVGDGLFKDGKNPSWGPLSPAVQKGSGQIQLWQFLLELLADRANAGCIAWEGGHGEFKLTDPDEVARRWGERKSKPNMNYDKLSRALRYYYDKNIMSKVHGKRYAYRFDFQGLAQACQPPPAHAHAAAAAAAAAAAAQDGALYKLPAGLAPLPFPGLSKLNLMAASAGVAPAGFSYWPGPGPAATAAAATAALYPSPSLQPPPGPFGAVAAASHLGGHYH
# Method in brief: as §1
# [7] = molecular target: ETV5 (Homo sapiens, UniProt P41161 1-510); conditions: protein: recombinant; tags: N-terminal GST; dsDNA, one strand shown
# Sequence of ETV5 (P41161 whole entry): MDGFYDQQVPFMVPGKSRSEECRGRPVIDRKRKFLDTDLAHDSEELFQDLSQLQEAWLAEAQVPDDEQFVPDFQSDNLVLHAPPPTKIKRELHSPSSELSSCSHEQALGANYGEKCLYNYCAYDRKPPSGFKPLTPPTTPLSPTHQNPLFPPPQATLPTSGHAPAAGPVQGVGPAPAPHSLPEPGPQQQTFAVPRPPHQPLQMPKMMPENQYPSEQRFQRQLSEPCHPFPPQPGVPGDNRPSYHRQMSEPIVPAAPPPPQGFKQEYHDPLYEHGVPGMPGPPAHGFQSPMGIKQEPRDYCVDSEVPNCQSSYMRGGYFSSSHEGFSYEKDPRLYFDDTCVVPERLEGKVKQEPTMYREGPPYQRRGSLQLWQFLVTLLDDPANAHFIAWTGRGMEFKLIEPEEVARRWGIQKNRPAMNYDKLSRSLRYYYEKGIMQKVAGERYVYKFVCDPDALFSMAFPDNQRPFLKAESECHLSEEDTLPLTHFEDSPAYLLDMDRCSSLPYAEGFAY
# Method in brief: as §1
# [8] = molecular target: HSF1 (Homo sapiens, UniProt Q00613 1-529); conditions: protein: recombinant; tags: N-terminal GST; chain copies: 3; dsDNA, one strand shown
# Sequence of HSF1 (Q00613 whole entry): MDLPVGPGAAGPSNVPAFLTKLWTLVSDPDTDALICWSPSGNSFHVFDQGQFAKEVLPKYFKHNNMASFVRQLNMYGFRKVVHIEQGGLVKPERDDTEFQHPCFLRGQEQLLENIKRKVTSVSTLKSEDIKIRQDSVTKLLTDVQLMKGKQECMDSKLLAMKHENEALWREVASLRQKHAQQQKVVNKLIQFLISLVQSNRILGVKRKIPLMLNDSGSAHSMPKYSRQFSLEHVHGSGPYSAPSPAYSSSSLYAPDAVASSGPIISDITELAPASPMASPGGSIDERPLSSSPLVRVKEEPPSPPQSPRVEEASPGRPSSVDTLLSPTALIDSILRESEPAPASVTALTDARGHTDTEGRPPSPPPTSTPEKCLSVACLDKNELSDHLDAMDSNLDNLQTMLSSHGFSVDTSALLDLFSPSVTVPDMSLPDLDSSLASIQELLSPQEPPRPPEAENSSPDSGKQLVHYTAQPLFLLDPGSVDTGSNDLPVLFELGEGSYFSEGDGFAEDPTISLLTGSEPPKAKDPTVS
# Method in brief: as §1
# [9] = molecular target: T5, SPIC (Homo sapiens, UniProt Q8N5J4 1-248); conditions: protein: recombinant; tags: N-terminal GST; dsDNA, one strand shown
# T5 sequence: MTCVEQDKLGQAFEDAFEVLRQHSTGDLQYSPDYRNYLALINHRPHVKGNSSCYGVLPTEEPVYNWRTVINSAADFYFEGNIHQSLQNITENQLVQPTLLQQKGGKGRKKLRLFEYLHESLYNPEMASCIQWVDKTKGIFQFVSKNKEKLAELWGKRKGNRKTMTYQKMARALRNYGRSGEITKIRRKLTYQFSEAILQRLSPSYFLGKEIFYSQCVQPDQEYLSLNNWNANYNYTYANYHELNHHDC
# Method in brief: as §1
# [10] = molecular target: T6, ELK4 (Homo sapiens, UniProt P28324-2 1-405); conditions: protein: recombinant; tags: N-terminal GST; dsDNA, one strand shown
# T6 sequence: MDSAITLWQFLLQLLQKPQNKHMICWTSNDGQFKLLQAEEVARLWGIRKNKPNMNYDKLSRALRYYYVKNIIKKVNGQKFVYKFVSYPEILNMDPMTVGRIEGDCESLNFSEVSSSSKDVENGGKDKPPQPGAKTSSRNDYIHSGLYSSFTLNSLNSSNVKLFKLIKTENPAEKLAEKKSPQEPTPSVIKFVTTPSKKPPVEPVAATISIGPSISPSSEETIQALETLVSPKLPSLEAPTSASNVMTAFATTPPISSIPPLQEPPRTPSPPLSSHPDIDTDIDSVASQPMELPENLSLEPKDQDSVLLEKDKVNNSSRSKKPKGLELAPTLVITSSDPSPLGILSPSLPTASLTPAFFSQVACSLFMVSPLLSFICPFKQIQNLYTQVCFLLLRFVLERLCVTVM
# Method in brief: as §1
# [11] = molecular target: T7, ELF3 (Homo sapiens, UniProt P78545 1-371); conditions: protein: recombinant; tags: N-terminal GST; dsDNA, one strand shown
# T7 sequence: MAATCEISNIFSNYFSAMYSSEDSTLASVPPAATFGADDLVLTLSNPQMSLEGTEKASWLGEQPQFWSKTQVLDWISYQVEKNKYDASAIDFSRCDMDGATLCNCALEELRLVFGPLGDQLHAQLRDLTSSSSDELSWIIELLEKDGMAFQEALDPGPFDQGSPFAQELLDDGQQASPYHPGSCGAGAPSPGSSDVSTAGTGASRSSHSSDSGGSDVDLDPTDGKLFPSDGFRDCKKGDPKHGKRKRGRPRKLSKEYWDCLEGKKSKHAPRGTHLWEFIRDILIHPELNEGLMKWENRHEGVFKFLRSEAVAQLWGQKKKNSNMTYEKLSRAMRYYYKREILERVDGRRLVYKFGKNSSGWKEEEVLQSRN
# Method in brief: as §1
# [12] = molecular target: CRX (Homo sapiens, UniProt O43186 1-299); conditions: protein: recombinant; tags: N-terminal GST; dsDNA, one strand shown
# Sequence of CRX (O43186 whole entry): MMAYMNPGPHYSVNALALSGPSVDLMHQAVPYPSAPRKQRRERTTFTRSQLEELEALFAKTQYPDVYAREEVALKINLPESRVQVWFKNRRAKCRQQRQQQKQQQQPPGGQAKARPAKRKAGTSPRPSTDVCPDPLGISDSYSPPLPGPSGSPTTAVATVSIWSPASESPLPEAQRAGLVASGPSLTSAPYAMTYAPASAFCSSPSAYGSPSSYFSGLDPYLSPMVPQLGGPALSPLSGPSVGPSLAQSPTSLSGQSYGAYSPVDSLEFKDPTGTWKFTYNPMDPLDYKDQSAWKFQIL
# Method in brief: as §1
# [13] = molecular target: ETV1 (Homo sapiens, UniProt P50549 1-477); conditions: protein: recombinant; tags: N-terminal GST; dsDNA, one strand shown
# Sequence of ETV1 (P50549 whole entry): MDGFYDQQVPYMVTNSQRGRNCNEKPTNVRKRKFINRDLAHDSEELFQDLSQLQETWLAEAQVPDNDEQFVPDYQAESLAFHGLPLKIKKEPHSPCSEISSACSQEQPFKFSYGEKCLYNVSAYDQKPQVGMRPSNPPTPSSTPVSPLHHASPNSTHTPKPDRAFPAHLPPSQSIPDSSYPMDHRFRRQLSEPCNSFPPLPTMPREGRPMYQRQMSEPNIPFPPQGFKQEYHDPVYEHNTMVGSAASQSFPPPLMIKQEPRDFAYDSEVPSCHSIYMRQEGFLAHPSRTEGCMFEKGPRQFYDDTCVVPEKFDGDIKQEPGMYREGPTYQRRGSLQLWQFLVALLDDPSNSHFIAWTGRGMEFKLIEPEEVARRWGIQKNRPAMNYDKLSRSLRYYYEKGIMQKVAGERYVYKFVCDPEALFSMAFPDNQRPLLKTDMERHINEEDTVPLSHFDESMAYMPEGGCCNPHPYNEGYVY
# Method in brief: as §1
sequence,measurement,setting,value
AAAGCC,binding signal,[1],"1.05 fold enrichment (6-mer frequency, TF over GST control)"
same,binding signal,[2],"1.05 fold enrichment (6-mer frequency, TF over GST control)"
same,binding signal,[3],"1.04 fold enrichment (6-mer frequency, TF over GST control)"
same,binding signal,[4],"1.08 fold enrichment (6-mer frequency, TF over GST control)"
same,binding signal,[5],"1 fold enrichment (6-mer frequency, TF over GST control)"
same,binding signal,[6],"1.03 fold enrichment (6-mer frequency, TF over GST control)"
same,binding signal,[7],"1.02 fold enrichment (6-mer frequency, TF over GST control)"
same,binding signal,[8],"1.14 fold enrichment (6-mer frequency, TF over GST control)"
same,binding signal,[9],"1.14 fold enrichment (6-mer frequency, TF over GST control)"
same,binding signal,[10],"1.02 fold enrichment (6-mer frequency, TF over GST control)"
same,binding signal,[11],"1.01 fold enrichment (6-mer frequency, TF over GST control)"
same,binding signal,[12],"1.42 fold enrichment (6-mer frequency, TF over GST control)"
same,binding signal,[13],"1.03 fold enrichment (6-mer frequency, TF over GST control)"
